Bioassay records as filed in PubChem.
VCAM1 pot = potentiators of TNFa-induced VCAM1 expression, primary screen, imaging, HUVEC, TNFa stimulus, immunofluorescence | 93,000 tested, 0.19% active | activation, % at 2 µM | AID 808, 2007 | HUVEC TNFa-stimulated VCAM-1 immunofluorescence, high-content imaging; scaled per plate to unstimulated/TNFa-only wells;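 active = activation above the screen mean plus 3 SD, with well images confirming the hit on visual review, cut at about 28% in these data, passing the limit was not always enough; inconclusive = activation above that limit but images do not confirm it; inactive = activation not above that limit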;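 also: signal is the number of cytoplasmic VCAM-1 stained grains per positive cell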
VCAM1 pot confirm = potentiators of TNFa-induced VCAM1 expression, confirmation, imaging, HUVEC, triplicate retest. HUVEC TNFa-stimulated VCAM-1 immunofluorescence imaging. activation, % at 2 µM. shares compounds with VCAM1 pot. 230 tested, under 10 active;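 active = activation above 30% in triplicate retests at 2 µM, then confirmed by visual review of the well images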;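 also: scaled per plate between unstimulated and TNFa-stimulated DMSO control wells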
An asterisk follows results filed as active; ? = inconclusive. This excerpt belongs to a sample that is enriched for hits.

SMILES	VCAM1 pot	others
Brc1ccc(NCc2cccc3ccccc23)nc1	31*	VCAM1 pot confirm=-36
CCOC(=O)c1c(-c2cccs2)csc1NC(=O)CCCC(=O)O	8
O=C(Oc1cccnc1)c1cc(S(=O)(=O)N2CCCCC2)ccc1Cl	-3
CS(=O)(=O)N(Cc1ccco1)Cc1ccccc1Cl	2
COc1cccc(-c2ccc(-c3noc(-c4cccs4)n3)c(OC)n2)c1	1
COC(=O)c1ccc(C)c(NS(=O)(=O)c2ccc(OC)cc2)c1	32*	VCAM1 pot confirm=-59
C/C(Cl)=C/CN1C(=O)C2C3C=CC(C3)C2C1=O (configuration not stated)	-13
Cc1ccccc1C(=O)c1c[nH]c(C(=O)NCC2CCCO2)c1 (configuration not stated)	-11
O=C(CC(c1ccccc1)c1ccccc1)NCC1CCCO1 (configuration not stated)	-41
COc1ccc(-c2nc(C#N)c(NCc3cccnc3)o2)cc1OC	4
Cc1cc(C(=O)OCC(=O)NC2CCCCC2)c(C)o1	-16
CC1(C)N=C(/C=N/O)CN1O	-23
O=C(Nc1ccc(-c2cc3ccccc3oc2=O)c(Cl)c1)c1cccnc1	-8
N=c1nc(N)nc2n1NC(c1ccc(F)cc1)=CS2	-55
Cn1nc(-c2ccccc2)c(C#N)c1Sc1cccc(Cl)c1	-4
